# Assay results from PubChem BioAssay (EPA / NIEHS).
# Inconclusive results are not listed. Active and inactive are the calls of the source. Rule for the calls, unless noted: active = hit-call score of the fitted dose curve at least 0.9, where 1 is the maximum; inconclusive = response in the unintended direction; inactive = score below 0.9.
# What was measured:
# [1] = target: human RAR-related Orphan Receptor gamma (RORg), RORC (gene 6097) (UniProt P51449); experiment: ATG_RORg_TRANS: Attagene TRANS-FACTORIAL HepG2 Assay for human RAR-related Orphan Receptor gamma (RORg) (AID 2283011)
# Sequence of human RAR-related Orphan Receptor gamma (RORg), RORC (gene 6097) (P51449 whole entry, looked up, the tested form may be a part): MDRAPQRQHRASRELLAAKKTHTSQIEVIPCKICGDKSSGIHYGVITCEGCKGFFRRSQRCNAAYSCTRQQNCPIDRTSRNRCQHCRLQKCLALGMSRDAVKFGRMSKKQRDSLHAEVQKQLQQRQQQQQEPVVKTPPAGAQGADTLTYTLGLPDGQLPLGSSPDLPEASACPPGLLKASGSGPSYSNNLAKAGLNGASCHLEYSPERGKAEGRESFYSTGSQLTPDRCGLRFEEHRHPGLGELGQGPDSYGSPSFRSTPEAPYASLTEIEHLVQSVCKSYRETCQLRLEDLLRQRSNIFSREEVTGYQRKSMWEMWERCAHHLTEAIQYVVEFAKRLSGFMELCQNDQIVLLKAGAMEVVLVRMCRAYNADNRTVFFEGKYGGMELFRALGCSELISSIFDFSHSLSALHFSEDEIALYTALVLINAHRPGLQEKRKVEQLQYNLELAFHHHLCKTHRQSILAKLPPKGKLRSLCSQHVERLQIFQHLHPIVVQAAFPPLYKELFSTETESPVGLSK
# Method in brief: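 Reporter transcripts from a transfected RORg-GAL4 chimera in HepG2 cells were quantified 24 h after dosing by RT-PCR, 6-FAM labelling, HpaI digestion and capillary electrophoresis; increases over DMSO baseline were fitted.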
# [2] = target: Retinoic acid receptor RXR-alpha (Homo sapiens) (UniProt P19793); experiment: ATG_RXRa_TRANS: Attagene TRANS-FACTORIAL HepG2 Assay for human Retinoid X Receptor alpha (RXRa) (AID 2283012)
# Sequence of Retinoic acid receptor RXR-alpha (Homo sapiens) (P19793 whole entry, looked up, the tested form may be a part): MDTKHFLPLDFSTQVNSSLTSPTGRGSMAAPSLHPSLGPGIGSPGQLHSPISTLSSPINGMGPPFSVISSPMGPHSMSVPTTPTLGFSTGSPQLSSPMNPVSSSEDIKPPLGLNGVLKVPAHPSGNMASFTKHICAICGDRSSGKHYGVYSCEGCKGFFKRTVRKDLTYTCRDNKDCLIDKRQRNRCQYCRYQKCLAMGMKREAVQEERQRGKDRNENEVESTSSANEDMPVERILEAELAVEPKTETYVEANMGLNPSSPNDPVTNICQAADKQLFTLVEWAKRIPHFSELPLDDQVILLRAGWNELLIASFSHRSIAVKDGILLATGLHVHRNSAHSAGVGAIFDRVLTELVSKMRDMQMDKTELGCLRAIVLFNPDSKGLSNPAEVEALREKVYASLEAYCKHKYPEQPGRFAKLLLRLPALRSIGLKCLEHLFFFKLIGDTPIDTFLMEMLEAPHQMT
# Method in brief: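 Transient transfection of human HepG2 with multiple GAL4-UAS reporter constructs; 24 h compound exposure; total RNA isolated, reverse-transcribed, PCR-amplified, 6-FAM labelled, HpaI-cut, resolved by capillary electrophoresis. Positive-direction fit versus DMSO.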
# [3] = target: human Retinoid X Receptor beta (RXRb), RXRB (gene 6257) (UniProt P28702); experiment: ATG_RXRb_TRANS: Attagene TRANS-FACTORIAL HepG2 Assay for human Retinoid X Receptor beta (RXRb) (AID 2283013)
# Sequence of human Retinoid X Receptor beta (RXRb), RXRB (gene 6257) (P28702 whole entry, looked up, the tested form may be a part): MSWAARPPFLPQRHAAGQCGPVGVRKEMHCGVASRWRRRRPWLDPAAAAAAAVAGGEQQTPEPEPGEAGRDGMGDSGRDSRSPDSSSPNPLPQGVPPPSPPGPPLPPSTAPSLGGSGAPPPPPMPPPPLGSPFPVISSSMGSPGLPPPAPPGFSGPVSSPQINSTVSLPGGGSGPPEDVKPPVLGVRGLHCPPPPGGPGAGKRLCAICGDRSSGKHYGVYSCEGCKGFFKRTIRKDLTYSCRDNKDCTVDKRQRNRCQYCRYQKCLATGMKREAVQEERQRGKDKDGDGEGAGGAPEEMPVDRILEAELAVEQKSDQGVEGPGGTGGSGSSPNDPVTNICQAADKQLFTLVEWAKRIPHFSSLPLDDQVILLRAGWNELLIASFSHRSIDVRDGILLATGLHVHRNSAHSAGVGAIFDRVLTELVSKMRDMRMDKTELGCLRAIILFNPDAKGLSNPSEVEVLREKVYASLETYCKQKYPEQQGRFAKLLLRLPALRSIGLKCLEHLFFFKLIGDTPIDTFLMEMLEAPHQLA
# Method in brief: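 Transfect HepG2 with GAL4-UAS multi-reporter constructs (chimeric NR-Gal4, TRANS format); dose compound 24 h; isolate RNA, RT-PCR, FAM primer extension, HpaI digest; quantify by capillary electrophoresis; positive direction vs DMSO.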
# [4] = target: human Thyroid Receptor alpha (THRa1), THRA (gene 7067) (UniProt P10827); experiment: ATG_THRa1_TRANS: Attagene TRANS-FACTORIAL HepG2 Assay for human Thyroid Receptor alpha (THRa1) (AID 2283014)
# Sequence of human Thyroid Receptor alpha (THRa1), THRA (gene 7067) (P10827 whole entry, looked up, the tested form may be a part): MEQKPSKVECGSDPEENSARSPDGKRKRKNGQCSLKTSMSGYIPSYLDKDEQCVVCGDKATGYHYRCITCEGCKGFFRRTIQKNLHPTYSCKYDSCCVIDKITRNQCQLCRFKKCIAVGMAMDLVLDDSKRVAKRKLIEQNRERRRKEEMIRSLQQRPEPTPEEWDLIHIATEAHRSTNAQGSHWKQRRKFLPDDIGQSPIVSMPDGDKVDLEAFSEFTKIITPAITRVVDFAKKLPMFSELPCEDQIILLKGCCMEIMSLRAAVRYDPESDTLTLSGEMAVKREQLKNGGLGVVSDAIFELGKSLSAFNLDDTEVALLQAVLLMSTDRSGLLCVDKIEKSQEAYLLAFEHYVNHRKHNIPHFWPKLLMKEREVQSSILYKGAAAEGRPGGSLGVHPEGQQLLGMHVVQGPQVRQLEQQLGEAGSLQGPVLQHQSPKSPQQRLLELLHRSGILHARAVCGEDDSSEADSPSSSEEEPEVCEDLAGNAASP
# Method in brief: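 Transcripts from GAL4-UAS-driven reporters, measured after 24 h compound exposure by RT-PCR plus capillary electrophoresis of 6-FAM-labeled fragments, were fitted for gain of signal relative to DMSO. Cells: transiently transfected HepG2 expressing NR-Gal4 chimeras.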
# [5] = read-out: E-selectin (Homo sapiens) (UniProt P16581); experiment: BSK_3C_Eselectin: BioMAP Diversity Plus: 3C Assay for Eselectin Biomarker Activity (AID 2283015; active = hit-call score of the fitted dose curve at least 0.9, where 1 is the maximum; inactive = score below 0.9;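 for outcome: cell surface E-selectin protein quantified by ELISA 24 h after dosing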); details: primary human endothelial cells (HUVEC); actives raise or lower the signal
# Method in brief: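 E-selectin ELISA readout, fitted bidirectionally relative to DMSO, taken 24 h post-dosing in HUVEC cultures of the 3C system. Overt cytotoxicity tracked with sulforhodamine B staining of parallel wells.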
# [6] = read-out: Interleukin-1 alpha (IL1a), IL1A (gene 3552); experiment: BSK_BE3C_IL1a: BioMAP Diversity Plus: BE3C Assay for Interleukin-1 alpha (IL1a) Biomarker Activity (AID 2283016; active = hit-call score of the fitted dose curve at least 0.9, where 1 is the maximum; inactive = score below 0.9); details: primary human bronchial epithelial cells; actives raise or lower the signal
# Method in brief: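 BE3C primary human bronchial epithelium; cpd 24 h; IL-1a by ELISA; bidirectional fit vs DMSO; parallel SRB (0.1% SRB, 10% TCA fix, 560 nm) for cytotoxicity.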
# [7] = read-out: Monocyte Chemoattractant Protein-1 (MCP1), CCL2 (gene 6347); experiment: BSK_3C_MCP1: BioMAP Diversity Plus: 3C Assay for Monocyte Chemoattractant Protein-1 (MCP1) Biomarker Activity (AID 2283017; active = hit-call score of the fitted dose curve at least 0.9, where 1 is the maximum; inactive = score below 0.9); details: primary human endothelial cells (HUVEC); actives raise or lower the signal
# Method in brief: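 MCP-1 was measured by ELISA 24 h after dosing in primary HUVEC 3C cultures and fitted in both directions relative to DMSO; cytotoxicity was checked by SRB total-protein staining in parallel wells.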
# [8] = read-out: Monocyte Chemoattractant Protein-1 (MCP1), CCL2 (gene 6347); experiment: BSK_4H_MCP1: BioMAP Diversity Plus: 4H Assay for Monocyte Chemoattractant Protein-1 (MCP1) Biomarker Activity (AID 2283018; active = hit-call score of the fitted dose curve at least 0.9, where 1 is the maximum; inactive = score below 0.9); details: primary human endothelial cells (HUVEC); actives raise or lower the signal
# Method in brief: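 ELISA read-out of MCP-1 from human vascular endothelial primary cells taken at 24 hours after compound exposure. Activity was fitted in both directions relative to DMSO, which served as negative control.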
# [9] = read-out: Human Leukocyte Antigen - DR isotype (HLADR), HLA-DRA (gene 3122); experiment: BSK_3C_HLADR: BioMAP Diversity Plus: 3C Assay for Human Leukocyte Antigen - DR isotype (HLADR) Biomarker Activity (AID 2283019; active = hit-call score of the fitted dose curve at least 0.9, where 1 is the maximum; inactive = score below 0.9;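 for outcome: ELISA of cell-surface HLA-DR on HUVEC 24 h after dosing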); details: primary human endothelial cells (HUVEC); actives raise or lower the signal
# Method in brief: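 Bidirectional fitting against DMSO was applied to the HLA-DR ELISA signal from human umbilical vein endothelial cells, 24 h post-dose. Cytotoxicity came from parallel SRB total-protein staining; 3C proliferation was counted by SRB at 48 h.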
# [10] = read-out: Interleukin-8 (IL8), CXCL8 (gene 3576); experiment: BSK_3C_IL8: BioMAP Diversity Plus: 3C Assay for Interleukin-8 (IL8) Biomarker Activity (AID 2283020; active = hit-call score of the fitted dose curve at least 0.9, where 1 is the maximum; inactive = score below 0.9); details: primary human endothelial cells (HUVEC); actives raise or lower the signal
# Method in brief: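 ELISA read-out of IL-8 from human umbilical vein endothelium, measured 24 h after chemical dosing. Activity is expressed relative to DMSO negative control, with both increases and decreases fitted.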
# [11] = BSK_3C_SRB: Viability Assessment in the BioMAP Diversity Plus: 3C Assay (AID 2283023; active = hit-call score of the fitted dose curve at least 0.9, where 1 is the maximum; inactive = score below 0.9;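 note: fitted both ways against DMSO so a hit may be signal rise or drop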); details: primary human endothelial cells (HUVEC)
# Method in brief: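 Cytotoxicity readout in parallel HUVEC 3C cultures: after 24 h compound exposure, cells fixed with 10% TCA, stained with 0.1% SRB and read at 560 nm. Gain or loss relative to DMSO fitted.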
# [12] = read-out: Pselectin, SELP (gene 6403); experiment: BSK_4H_Pselectin: BioMAP Diversity Plus: 4H Assay for Pselectin Biomarker Activity (AID 2283026; active = hit-call score of the fitted dose curve at least 0.9, where 1 is the maximum; inactive = score below 0.9); details: primary human endothelial cells (HUVEC); actives raise or lower the signal
# Method in brief: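 ELISA read-out of P-selectin on human umbilical vein endothelium after 24 h of dosing. Values derive from bidirectional fitting relative to DMSO. Parallel SRB protein staining flagged overt cytotoxicity.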
# [13] = BSK_BE3C_SRB: Viability Assessment in the BioMAP Diversity Plus: BE3C Assay (AID 2283028; active = hit-call score of the fitted dose curve at least 0.9, where 1 is the maximum; inactive = score below 0.9); details: primary human bronchial epithelial cells
# Method in brief: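 Cytotoxicity read-out: SRB (0.1%) staining of TCA-fixed (10%) human lung bronchial epithelial cells, absorbance 560 nm, 24 h post-dosing. Curves fitted both directions relative to DMSO.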
# [14] = read-out: Thrombomodulin, THBD (gene 7056); experiment: BSK_3C_Thrombomodulin: BioMAP Diversity Plus: 3C Assay for Thrombomodulin Biomarker Activity (AID 2283029; active = hit-call score of the fitted dose curve at least 0.9, where 1 is the maximum; inactive = score below 0.9); details: primary human endothelial cells (HUVEC); actives raise or lower the signal
# Method in brief: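 Read-out is ELISA of thrombomodulin on human umbilical vein endothelium 24 h after chemical dosing. Gain or loss of signal is scored relative to DMSO. Overt cytotoxicity is checked in parallel cultures by sulforhodamine B staining.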
# [15] = read-out: Urokinase-type plasminogen activator receptor (uPAR), PLAUR (gene 5329); experiment: BSK_4H_uPAR: BioMAP Diversity Plus: 4H Assay for Urokinase-type plasminogen activator receptor (uPAR) Biomarker Activity (AID 2283030; active = hit-call score of the fitted dose curve at least 0.9, where 1 is the maximum; inactive = score below 0.9); details: primary human endothelial cells (HUVEC); actives raise or lower the signal
# Method in brief: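 uPAR level read by ELISA on HUVEC cultures (BioMAP 4H) 24 h post-dosing, analyzed for gain or loss relative to DMSO. Parallel SRB staining assessed overt cytotoxicity.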
# [16] = target: human Vitamin D Receptor (VDR), VDR (gene 7421) (UniProt P11473); experiment: ATG_VDR_TRANS: Attagene TRANS-FACTORIAL HepG2 Assay for human Vitamin D Receptor (VDR) (AID 2283022)
# Sequence of human Vitamin D Receptor (VDR), VDR (gene 7421) (P11473 whole entry, looked up, the tested form may be a part): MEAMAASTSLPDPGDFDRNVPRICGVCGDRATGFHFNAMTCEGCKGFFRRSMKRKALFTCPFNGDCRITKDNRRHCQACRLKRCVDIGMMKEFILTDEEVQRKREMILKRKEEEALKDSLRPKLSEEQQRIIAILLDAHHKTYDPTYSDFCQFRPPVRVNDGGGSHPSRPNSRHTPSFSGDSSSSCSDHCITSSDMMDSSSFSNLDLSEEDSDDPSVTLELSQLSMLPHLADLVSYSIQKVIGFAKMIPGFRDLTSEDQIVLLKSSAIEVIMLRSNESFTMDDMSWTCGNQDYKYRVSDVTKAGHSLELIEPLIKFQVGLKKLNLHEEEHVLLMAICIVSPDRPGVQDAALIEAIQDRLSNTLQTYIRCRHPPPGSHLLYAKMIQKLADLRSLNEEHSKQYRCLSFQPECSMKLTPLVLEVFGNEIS
# Method in brief: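 Transactivation by an exogenous VDR-Gal4 chimera in transiently transfected HepG2 cells was measured as reporter transcript level 24 hours after chemical treatment. RT-PCR products were analysed by capillary electrophoresis and fitted in the positive direction relative to DMSO.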
# [17] = BSK_4H_SRB: Viability Assessment in the BioMAP Diversity Plus: 4H Assay (AID 2283027; active = hit-call score of the fitted dose curve at least 0.9, where 1 is the maximum; inactive = score below 0.9;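 note: cells exposed to compound for 24 h before staining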;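 for AC50: curves fitted both ways versus DMSO so AC50 may be loss or gain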); details: primary human endothelial cells (HUVEC)
# Method in brief: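 Absorbance at 560 nm of SRB-stained total protein served as the viability read-out in confluent primary human umbilical vein endothelium 24 h after chemical treatment. Curves were fitted bidirectionally against DMSO as negative control.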
# Sequence of E-selectin (Homo sapiens) (P16581 whole entry, looked up): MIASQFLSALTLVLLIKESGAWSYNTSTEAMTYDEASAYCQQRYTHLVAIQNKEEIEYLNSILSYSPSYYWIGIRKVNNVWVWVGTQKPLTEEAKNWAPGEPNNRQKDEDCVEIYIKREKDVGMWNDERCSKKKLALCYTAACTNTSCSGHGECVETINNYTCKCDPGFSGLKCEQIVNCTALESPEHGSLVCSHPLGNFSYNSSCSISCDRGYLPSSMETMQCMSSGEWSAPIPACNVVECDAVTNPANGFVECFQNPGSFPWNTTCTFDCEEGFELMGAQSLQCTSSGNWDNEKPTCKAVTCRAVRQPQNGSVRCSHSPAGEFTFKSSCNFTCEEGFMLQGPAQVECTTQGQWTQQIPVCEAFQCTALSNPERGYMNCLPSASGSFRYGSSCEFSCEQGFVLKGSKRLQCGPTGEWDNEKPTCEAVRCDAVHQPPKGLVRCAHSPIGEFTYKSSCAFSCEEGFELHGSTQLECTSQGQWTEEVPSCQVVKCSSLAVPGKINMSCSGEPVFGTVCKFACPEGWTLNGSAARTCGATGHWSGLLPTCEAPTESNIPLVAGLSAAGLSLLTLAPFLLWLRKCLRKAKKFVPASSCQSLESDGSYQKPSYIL
structure (smiles),measurement,setting,value
CC(=O)CCC=C(C)CCC=C(C)C,outcome,[1],inactive
same,outcome,[2],inactive
same,outcome,[3],inactive
same,outcome,[4],inactive
same,outcome,[5],inactive
same,outcome,[6],inactive
same,outcome,[7],inactive
same,outcome,[8],inactive
same,outcome,[9],inactive
same,outcome,[10],inactive
same,outcome,[11],inactive
same,outcome,[12],inactive
same,outcome,[13],inactive
same,outcome,[14],inactive
same,outcome,[15],inactive
C=C1CC/C=C(\C)CC[C@@H]2[C@@H]1CC2(C)C,outcome,[1],inactive
same,outcome,[2],inactive
same,AC50,[3],19.4 µM (active)
same,outcome,[4],inactive
same,AC50,[5],27.4 µM (active)
same,outcome,[6],inactive
same,AC50,[7],31.5 µM (active)
same,AC50,[8],29.1 µM (active)
same,AC50,[9],28.7 µM (active)
same,AC50,[10],30.6 µM (active)
same,outcome,[16],inactive
same,AC50,[11],29.8 µM (active)
same,AC50,[12],29.1 µM (active)
same,AC50,[17],31.9 µM (active)
same,outcome,[13],inactive
same,outcome,[14],inactive
same,AC50,[15],33.2 µM (active)
ClCCOCCOCCCl,outcome,[1],inactive
same,outcome,[2],inactive
same,outcome,[3],inactive
same,outcome,[4],inactive
CCC=C(C)C=O,outcome,[1],inactive
same,outcome,[2],inactive
same,AC50,[3],26.6 µM (active)
same,outcome,[4],inactive
CC(=O)CCC(=O)O,outcome,[1],inactive
same,outcome,[2],inactive
same,outcome,[3],inactive
same,outcome,[4],inactive
Cc1cccc(O)c1,outcome,[1],inactive
C[N+](C)(C)CCO,outcome,[1],inactive
same,outcome,[2],inactive
S=c1[nH][nH]c(=S)s1,outcome,[1],inactive
same,outcome,[2],inactive
same,outcome,[3],inactive
same,outcome,[4],inactive
same,outcome,[16],inactive
C=CC(C)(CCC=C(C)C)OC(=O)CC (stereo not drawn),outcome,[1],inactive
same,outcome,[2],inactive
same,outcome,[3],inactive
same,outcome,[16],inactive
CC(C)Cc1ccccc1,outcome,[1],inactive
same,outcome,[2],inactive
same,outcome,[3],inactive
CCCCCCCCOS(=O)(=O)O,outcome,[1],inactive
same,outcome,[2],inactive
same,AC50,[3],100 µM (active)
COC(=O)c1ccc(C(=O)OC)cc1,outcome,[1],inactive
same,outcome,[2],inactive
same,outcome,[3],inactive
same,outcome,[4],inactive
same,outcome,[5],inactive
same,outcome,[6],inactive
same,outcome,[7],inactive
same,outcome,[8],inactive
same,outcome,[9],inactive
same,outcome,[10],inactive
same,outcome,[16],inactive
same,outcome,[11],inactive
same,outcome,[12],inactive
same,outcome,[17],inactive
same,outcome,[13],inactive
same,outcome,[14],inactive
same,outcome,[15],inactive
CC(=O)C1C(=O)C=C(C)OC1=O (stereo not drawn),outcome,[1],inactive
same,outcome,[2],inactive
same,outcome,[4],inactive
same,outcome,[16],inactive
